# Measurements reported in PubChem BioAssay (NCI).
# Compounds without any hit were thinned out: in the full panel of roughly 79,000, 15% have a hit. Unmarked numbers belong to inactive results. Calls of active or inactive are those of the source. Rule as the data show it: active = growth inhibition above about 70%; inactive = the rest.
# Tests used:
# [1] = NCI Yeast Anticancer Drug Screen. Data for the rad50 strain (AID 155);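 also: 0% = growth of vehicle-only cultures of the same strain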; details: S. cerevisiae rad50 strain growth inhibition; at 50.0 µM; hits give high values
# Summary of the method: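 Yeast carrying a defined DNA repair defect were exposed to test compounds, and growth was compared with vehicle-treated controls to give percent inhibition.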
# [2] = NCI Yeast Anticancer Drug Screen. Data for the mec2-1 strain (AID 157); details: S. cerevisiae mec2-1 strain, at 50.0 µM, hits give high values
# Summary of the method: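 Test agents were screened against the mec2-1 yeast strain, with defined DNA repair or cell cycle alteration. Growth was scored as inhibition against vehicle-only controls.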
# [3] = NCI Yeast Anticancer Drug Screen. Data for the sgs1 mgt1 strain (AID 161);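 also: 0% = growth of cultures given vehicle only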; details: S. cerevisiae sgs1 mgt1 strain, at 50.0 µM, hits give high values
# Summary of the method: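 Inhibition of yeast growth, normalised to vehicle-treated controls, is reported for a strain bearing genetic alterations in DNA damage repair.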
# [4] = NCI Yeast Anticancer Drug Screen. Data for the cln2 rad14 strain (AID 165);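 also: 0% = growth equal to vehicle treated cultures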; details: S. cerevisiae cln2 rad14 strain, at 50.0 µM, hits give high values
# Summary of the method: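 Growth of compound-exposed yeast (cln2 rad14 genotype) measured and expressed as inhibition relative to vehicle.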
# [5] = NCI Yeast Anticancer Drug Screen. Data for the bub3 strain (AID 167); details: S. cerevisiae bub3 mutant strain, at 50.0 µM, hits give high values
# Summary of the method: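 Compounds were applied to a genetically altered yeast strain carrying a cell-cycle control defect. Growth inhibition was scored against vehicle-treated controls.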
# [6] = NCI Yeast Anticancer Drug Screen. Data for the mlh1 rad18 strain (AID 175); details: S. cerevisiae mlh1 rad18 strain growth inhibition; at 50.0 µM; hits give high values
# Summary of the method: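 In this whole-cell yeast screen, a strain with altered DNA damage repair is challenged with compound, and its growth is measured against matched vehicle-treated controls.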
Compound,growth inhibition [1],growth inhibition [2],growth inhibition [3],growth inhibition [4],growth inhibition [5],growth inhibition [6]
CO[C@H]1C=CO[C@@]2(C)Oc3c(C)c(O)c4c(O)c(c(CN5CCN(C)CC5)c(O)c4c3C2=O)NC(=O)/C(C)=C\C=C[C@H](C)[C@H](O)C(C)[C@@H](O)C(C)[C@H](OC(C)=O)[C@@H]1C (stereo not given in full),-14.5%,-4.85%,-21.1%,54%,-36.2%,-34.4%
CC(C)=CCNc1ncnc2c1ncn2CCC(=O)OC(C)(C)C,-9.75%,-3.2%,-3.7%,-15.9%,10.1%,1.55%
Nc1ccccc1NC(=O)C(F)(F)F,-2.45%,-5.4%,3.3%,-8.4%,-8.75%,1.15%
CCCc1c(O)c2ccccc2[nH]c1=O,11.3%,11.7%,-37.8%,14.7%,15.8%,-8.3%
Nc1cc2c3c(cccc3c1Br)C(=O)NC2=O,85.2% (active),14.6%,35.5%,12.1%,15.3%,15.8%
c1ccc(-c2cc3cc4c(cc3[nH]2)Oc2ccccc2O4)cc1,5.45%,14.4%,18.4%,10.8%,5.2%,3.1%
O=C(O)C(Cc1ccccc1)NC(c1ccc(Cl)cc1)P(=O)(O)O (stereo not given),14.3%,7.95%,-2.3%,12.8%,-4.8%,20.8%
CN(C)c1ccc(/C=C(\C#N)c2ccc(F)cc2F)cc1,0.4%,-2.75%,-3.4%,-9.05%,-5.25%,-23.9%
O=C(NC(=O)C1(C(=O)O)CCCC1)Nc1ccccc1,7.95%,-7.05%,6.4%,-39.1%,27.4%,-9.15%
C/C(=C\CC1C(=O)N(c2ccccc2)N(c2ccccc2)C1=O)CO,-10.9%,-32.2%,-29.9%,-18.2%,-28.6%,-11.9%
CCCC(=O)c1c(NOC2OCC(OC(C)=O)C(OC(C)=O)C2OC(C)=O)nc(OC)n(C)c1=O (stereo not given),-24.7%,3.1%,-40.1%,6.8%,-15.9%,-16.6%
O=C1C/C(=C/c2ccccc2[N+](=O)[O-])C(=O)N1c1ccccc1,16.4%,4.35%,13.4%,-36.1%,3.8%,11.2%
O=c1c2ccccc2n2nnc3ccc(NCCNCCO)c1c32,-15.1%,2.8%,-0.7%,23.3%,-0.45%,-1.3%
CC1(Br)CC2OC3(Br)C=CC(C)(O)C2(CC1=O)C3(C)C (stereo not given),27.2%,10.8%,13.4%,15.7%,20.4%,25.9%
CN(O)C(=O)c1ccccc1,5.45%,-8.4%,-6.35%,11.9%,15.1%,16.9%
CCCN(CCC)C1=Nc2ccccc2-n2cnnc2C1,-22.4%,3.45%,-25.6%,3.1%,-2.25%,-11.4%
CN(C)c1ncnc2c1ncn2CC(O)CN (stereo not given),-7.9%,-8.65%,-15.8%,4.4%,5.4%,-17.2%
C=CCNC=O,2.55%,3.6%,-6.4%,-5.05%,14.4%,-18.1%
O=C(O)C(CCOc1ccccc1)CCOc1ccccc1,0.7%,-15.2%,3.5%,-10.4%,-9.15%,-26.3%
C=C(C)/C=C/S(=O)c1ccccc1 (stereo not given),-3.3%,-2.85%,10.3%,-5.35%,-16.4%,-5.15%

Compound,growth inhibition [1],growth inhibition [2],growth inhibition [3],growth inhibition [4],growth inhibition [5],growth inhibition [6]
COCC(=O)Nc1ccccc1,-13.5%,6.05%,2.1%,1.55%,6.8%,-6%
Cc1ccc(S(=O)(=O)OI(O)CC(F)(F)F)cc1,-39.1%,15.5%,-2.5%,-2.05%,6.5%,25.9%
O=C(Nc1ccc(Cl)cc1)c1ccc(C(=O)Nc2ccc(Cl)cc2)cc1,-12.9%,-26.4%,-20.1%,5.35%,-6.4%,-24.9%
CCCCCCCCCCCCCCCCCCNC(=O)N1CCCCC1C (stereo not given),10.2%,-3.9%,-14.7%,-24.1%,-3.9%,14.3%
CC(Cl)(CCl)C(=O)NCNC(=O)C(C)(Cl)CCl (stereo not given),51.5%,3.8%,8.2%,-19.1%,15.8%,28.2%
CCCCS(=O)(=O)CCCC,18.5%,0.9%,-10.2%,0.6%,-1.3%,22.9%
S=C(SCc1nc(-c2ccc(Cl)cc2)no1)N1CCSCC1,-1.9%,-24.9%,17.9%,-2.6%,-3.25%,-9.4%
CC(O)C1OC(n2cnc3c(=S)nc[nH]c32)C(O)C1O (stereo not given),7.5%,15.7%,0.6%,-98.1%,-4.85%,-13.3%
CCOC(CCc1c(C)nc[nH]c1=O)OCC,-1.8%,3.7%,-2.35%,-35.4%,16.2%,-7.9%
O=[N+]([O-])c1ccc(N/N=C2/CC(c3ccccc3)C(c3ccccc3)=C2Cl)c([N+](=O)[O-])c1 (stereo not given),26.2%,15.6%,9.45%,24.4%,-1.75%,15.7%
Clc1ccccc1SSc1ccccc1Cl,21.4%,23.9%,22.2%,-9.2%,28.1%,29.9%
Nc1ccncc1CCc1ccccc1,5.5%,-16.2%,-2.05%,12.8%,-18%,3.1%
CCC(O)(c1ccc(O)cc1)C(O)(CC)c1ccc(O)cc1 (stereo not given),1.4%,-12.8%,-0.2%,5.55%,17.4%,-14.4%
CC(C)(C)C(=O)CC(=O)C(C)(C)C.CC(C)(C)C(=O)CC(=O)C(C)(C)C.CC(C)(C)C(=O)CC(=O)C(C)(C)C.[Co],-10.1%,-8.95%,21.4%,16%,-0.6%,0.15%
Cc1cc2nc3c(=O)[nH]c(=O)nc-3n(CCN(CCO)CCO)c2cc1Cl,58.9%,7.95%,48.3%,14.8%,1.55%,17.8%
CC1=C(C(=O)Nc2ccccc2C)C(c2ccccc2)C(C(=O)Nc2ccccc2C)=C(C)N1,10.7%,15.2%,9.25%,6.3%,16.3%,7.1%
Cc1cc(S(=O)(=O)/N=C(/NN)Nc2ccc(Cl)cc2)c(S)cc1Cl,22.6%,8.15%,19.9%,3.8%,27.5%,29.9%
CCCC[Si]CCCC,14.8%,10%,1.1%,14.6%,4.5%,11.2%
CCCCS(=O)(=O)CCC(N)C(=O)O (stereo not given),-3.45%,-9.45%,2.6%,-36.2%,-4.75%,-11.5%
[N-]=[N+]=NC1(Cc2ccccc2)C(=O)Nc2ccccc2C1=O (stereo not given),0.8%,-10.1%,-19.4%,4.2%,-5.65%,-16%
